{
  "source": "PubChem BioAssay AID2018",
  "about": "(Sanford-Burnham Center for Chemical Genomics, 2009)",
  "note": "Out of some 1,200 compounds screened, about 600 (50%) were called active. No stated cut-off is given here; in the data, active means inhibition above about 42%; inactive means the rest. So high a share suggests a set chosen from earlier hits. The list shows a part of the results. Measured potencies and affinities stand elsewhere.",
  "data": [
    {"target": "SUMO-conjugating enzyme UBC9 (Homo sapiens) (UniProt P63279)", "sequence (P63279 whole entry, looked up)": "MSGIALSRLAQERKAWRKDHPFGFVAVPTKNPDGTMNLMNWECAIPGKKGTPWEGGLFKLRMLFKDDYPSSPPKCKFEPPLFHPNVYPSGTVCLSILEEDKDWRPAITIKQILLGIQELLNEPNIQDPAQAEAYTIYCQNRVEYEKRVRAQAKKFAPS", "test": "blockers of UBC9-mediated SUMO conjugation – biochemical, AlphaScreen, SUMOylation inhibitor project, confirmation (AID 2018)", "details": "AlphaScreen in vitro SUMOylation assay; at 35 µM; hits give high values", "values": [
      {"compound": "O=C(O)CC1OCC=C2CN3CCC45C6=CC(=O)C(=O)C([N+](=O)[O-])=C6NC4C1C2CC35", "note": "(centres undefined)", "inhibition": "102% (active)"},
      {"compound": "COc1ccc(OC)c(N2C(=O)NC(=O)/C(=C/c3ccc([N+](=O)[O-])s3)C2=O)c1", "inhibition": "86.3% (active)"},
      {"compound": "c1ccc2c(NC3=NCCS3)cccc2c1", "inhibition": "19.6% (inactive)"},
      {"compound": "CC(=O)c1ccc2c(c1)C1C(Cl)C(Sc3ccccc3[N+](=O)[O-])CC1C(C(=O)O)N2", "note": "(centres undefined)", "inhibition": "102% (active)"},
      {"compound": "CC(=O)c1ccc2c(c1)C1C(Cl)C(Sc3ccccc3[N+](=O)[O-])CC1C(c1ccccc1[N+](=O)[O-])N2", "note": "(centres undefined)", "inhibition": "38.6% (inactive)"},
      {"compound": "COCCNC(=O)c1c(N)n(CCC(C)C)c2nc3ccccc3nc12", "inhibition": "-54.5% (inactive)"},
      {"compound": "CCC(C)NC(=O)c1c(N)n(CCCOC)c2nc3ccccc3nc12", "note": "(centres undefined)", "inhibition": "74% (active)"},
      {"compound": "COc1cc(Cn2c(N)c(C(=O)NCc3ccco3)c3nc4ccccc4nc32)cc(OC)c1OC", "inhibition": "50.8% (active)"},
      {"compound": "COCCCn1c(N)c(C(=O)NCCC(C)C)c2nc3ccccc3nc21", "inhibition": "-40.9% (inactive)"},
      {"compound": "COCCCn1c(N)c(C(=O)Nc2ccccc2)c2nc3ccccc3nc21", "inhibition": "-4.1% (inactive)"},
      {"compound": "CCCCn1c(NS(=O)(=O)c2ccc(C)cc2)c(C(=O)OCC)c2nc3ccccc3nc21", "inhibition": "28.2% (inactive)"},
      {"compound": "CCC(C)NC(=O)c1c(N)n(Cc2ccc3c(c2)OCO3)c2nc3ccccc3nc12", "note": "(centres undefined)", "inhibition": "11% (inactive)"},
      {"compound": "CCCCn1c(N)c(C(=O)OCC2CCCO2)c2nc3ccccc3nc21", "note": "(centres undefined)", "inhibition": "25.4% (inactive)"},
      {"compound": "Nc1c(C(=O)NC2CCCC2)c2nc3ccccc3nc2n1CC1CCCO1", "note": "(centres undefined)", "inhibition": "100% (active)"},
      {"compound": "Cc1[nH]n(-c2ccccc2)c(=O)c1C(c1ccc([N+](=O)[O-])cc1)c1c(C)[nH]n(-c2ccccc2)c1=O", "inhibition": "102% (active)"},
      {"compound": "CC(C)[C@H]1C(=O)N2CCC[C@H]2[C@]2(O)O[C@](NC(=O)[C@@H]3C=C4c5cccc6[nH]cc(c56)C[C@H]4N(C)C3)(C(C)C)C(=O)N12", "inhibition": "54.8% (active)"},
      {"compound": "CN1CCC2(CC1)C(C#N)=C(N)NC(S)=C2C#N", "inhibition": "38.8% (inactive)"},
      {"compound": "O=C(c1cccn2c(=O)c3ccc(Cl)cc3nc12)N1CCC2(CC1)OCCO2", "inhibition": "20.5% (inactive)"},
      {"compound": "CC(C)CNC(=O)c1c(N)n(Cc2ccc3c(c2)OCO3)c2nc3ccccc3nc12", "inhibition": "-19.8% (inactive)"},
      {"compound": "CN1CCN(c2ccc3nccnc3c2)CC1", "inhibition": "6.7% (inactive)"},
      {"compound": "CCN(CC)c1ccc([N+](=O)[O-])c2cccnc12", "inhibition": "33.7% (inactive)"},
      {"compound": "CCCNC(=O)c1c(N)n(Cc2ccc3c(c2)OCO3)c2nc3ccccc3nc12", "inhibition": "13.5% (inactive)"},
      {"compound": "CC(C)OCCCNC(=O)c1c(N)n(CC2CCCO2)c2nc3ccccc3nc12", "note": "(centres undefined)", "inhibition": "-76.6% (inactive)"},
      {"compound": "Cn1c(O)c(/C=C2\\N=c3ccccc3=C2CCNC(=S)NC2CC2)c(=O)n(C)c1=O", "inhibition": "58.6% (active)"},
      {"compound": "CCCNC(=O)c1c(N)n(CC2CCCO2)c2nc3ccccc3nc12", "note": "(centres undefined)", "inhibition": "-23.2% (inactive)"},
      {"compound": "CC(C)CCNC(=O)c1c(N)n(Cc2ccc3c(c2)OCO3)c2nc3ccccc3nc12", "inhibition": "18.5% (inactive)"},
      {"compound": "O=C(O)CCn1cc(C=C2C(=O)NC(=O)NC2=O)c(-c2ccc(Br)cc2)n1", "inhibition": "1% (inactive)"},
      {"compound": "CCOCCCn1c(N)c(C(=O)Nc2sc3c(c2C(=O)OC)CCCC3)c2nc3ccccc3nc21", "inhibition": "47% (active)"},
      {"compound": "Cc1ccsc1C(=O)C1CCCN(Cc2ccc(-n3cccn3)cc2)C1", "note": "(centres undefined)", "inhibition": "-14.4% (inactive)"},
      {"compound": "CCOC(=O)c1c(NC(=O)c2c(N)n(CCCOC)c3nc4ccccc4nc23)sc2c1CCCC2", "inhibition": "41.9% (inactive)"},
      {"compound": "CCC(C)NC(=O)c1c(N)n(CC2CCCO2)c2nc3ccccc3nc12", "note": "(centres undefined)", "inhibition": "101% (active)"},
      {"compound": "CN1C[C@H](CO)C=C2c3cccc4[nH]cc(c34)C[C@H]21", "inhibition": "10.8% (inactive)"},
      {"compound": "CCCCn1c(NS(=O)(=O)c2ccccc2)c(C(=O)OCC)c2nc3ccccc3nc21", "inhibition": "101% (active)"},
      {"compound": "COCCCn1c(N)c(C(=O)NCc2ccco2)c2nc3ccccc3nc21", "inhibition": "-8.5% (inactive)"},
      {"compound": "CC(C)CCNC(=O)c1c(N)n(CC2CCCO2)c2nc3ccccc3nc12", "note": "(centres undefined)", "inhibition": "-37.9% (inactive)"},
      {"compound": "COCCNC(=O)c1c(NC(=O)c2ccco2)n(Cc2ccccc2)c2nc3ccccc3nc12", "inhibition": "-28.4% (inactive)"},
      {"compound": "COCCCn1c(N)c(C(=O)OCCOC)c2nc3ccccc3nc21", "inhibition": "10.5% (inactive)"},
      {"compound": "COc1ccc(Cn2c(N)c(C(=O)NCc3ccco3)c3nc4ccccc4nc32)cc1", "inhibition": "-14.9% (inactive)"},
      {"compound": "CCCCn1c(NC(=O)c2ccco2)c(C(=O)OCC)c2nc3ccccc3nc21", "inhibition": "62.6% (active)"},
      {"compound": "Nc1c(C(=O)NCCCc2ccccc2)c2nc3ccccc3nc2n1Cc1cccs1", "inhibition": "-10.2% (inactive)"},
      {"compound": "CCCCCn1c(N)c(C(=O)NCc2cccs2)c2nc3ccccc3nc21", "inhibition": "9.5% (inactive)"},
      {"compound": "COc1ccc(Cc2nccc3cc(OC)c(OC)cc23)cc1OC", "inhibition": "37.6% (inactive)"},
      {"compound": "CN1CCc2nc3sc(C#N)c(N)c3c(-c3cccs3)c2C1", "inhibition": "29.8% (inactive)"},
      {"compound": "Cc1c(CC(=O)N2C[C@H]3C[C@@H](C2)c2cccc(=O)n2C3)c(=O)oc2c(C)c(O)ccc12", "inhibition": "54.2% (active)"},
      {"compound": "CC(C)CCn1c(N)c(C(=O)NCc2cccs2)c2nc3ccccc3nc21", "inhibition": "4.2% (inactive)"},
      {"compound": "Cc1cc(/C=C2\\C(=O)NC(=O)N(Cc3ccccc3)C2=O)c(C)n1-c1ccc(Cl)c(C(=O)O)c1", "inhibition": "102% (active)"},
      {"compound": "CCCCNC(=O)c1c(N)n(CCCOC)c2nc3ccccc3nc12", "inhibition": "102% (active)"},
      {"compound": "CN1CCN(c2ccc(S(C)(=O)=O)cc2[N+](=O)[O-])CC1", "inhibition": "-12.2% (inactive)"},
      {"compound": "CCCCn1c(N)c(C(=O)NCc2cccs2)c2nc3ccccc3nc21", "inhibition": "51.4% (active)"}
    ]}
  ]
}
